Screens (PubChem BioAssay)
STAT3 inh-1 – reduces IL-6 driven STAT3 reporter signal. inhibition, % at 5.5 µM. 190,000 compounds, 0.89% hits. U3A cells, IL-6 STAT3-luciferase reporter, luminescence; host cell line lacks STAT1. AID 862;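 active means inhibition above the mean inhibition across all screened compounds plus 3 SD, cut at about 44% in these data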;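 further: 0% = DMSO only wells and 100% = 100 µM nifuroxazide control wells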
HSP90 refold inh – HSP90 refolding inhibition in rabbit reticulocyte lysate; 290,000 compounds, 0.91% hits; inhibition, % at 5.6 µM; luciferase refolding luminescence, 3 h;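 active means inhibition above the screen-wide mean plus 3 SD, computed separately per campaign, cut at about 16% in these data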;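 further: 0% = DMSO wells and 100% = 60 µM geldanamycin wells; inhibitors lower the luminescence because luciferase stays unfolded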
PPC-1+TRAIL kill – kills PPC-1 cancer cells in the presence of TRAIL; PPC-1 cells + TRAIL, ATPLite viability luminescence; cell killing (% activity), % at 4 µM or 5 µM; 220,000 compounds, 0.41% hits; AID 1443;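 active means cell killing above 50% in the first pass at 4 µM, then a duplicate retest at 5 µM averaging 50% or more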;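 further: plate controls were cells with TRAIL plus DMSO for no effect and medium-only wells lacking cells for full effect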
STAT1 blocker – reduces IFN-gamma driven STAT1 reporter signal; NIH 3T3 STAT1-luciferase reporter, luminescence; inhibition, % at 5.5 µM; 200,000 compounds, 0.35% hits;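 active means inhibition above a set limit, the mean inhibition across all tested compounds plus 3 SD, cut at about 34% in these data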;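 further: 0% = IFN-gamma with DMSO and 100% = IFN-gamma with 300 µM nifuroxazide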
C8 TRAIL sens – sensitizes caspase-8 expressing cells to TRAIL; NB7+C8 cells + TRAIL, ATPlite viability luminescence; inhibition (viability loss, TRAIL sensitization), % at 10 µM; 360,000 compounds, 1% hits;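 active means compounds causing at least 50% loss of cell viability in the single-dose screen, relative to plate controls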
HSF1 inhib – HSF1 inhibition. activity change, negative = inhibition, % at 7.5 µM (by protocol). NIH3T3-HGL HSE-luciferase, MG132-induced, luminescence 8 h; hits give low values. 300,000 compounds, 0.77% hits;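 active means more than half of replicate wells show activity change below -50%, luminescence cut by over half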;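 further: luciferase reports HSF-1 transcriptional activity via heat shock element; 0% = median of DMSO wells and -100% = zero luminescence signal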
STAT3 inh-2 – STAT3 inhibition, confirmation assay; shares compounds with STAT3 inh-1; U3A cells, IL-6 STAT3 luciferase reporter, luminescence; cell line lacks STAT1; inhibition, % at 5.7 µM; 1,200 compounds, 45% hits; AID 1265;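 active means inhibition above the hit cutoff computed for the primary STAT3 screen, cut at about 44% in these data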;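 further: 0% = IL-6 plus DMSO and 100% = IL-6 plus nifuroxazide control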
NFkB inh 2 – counter-screen for STAT3 inhibitors: NF-kappaB inhibition; AID 1308; shares compounds with STAT3 inh-1; HEK293T NF-kB luciferase reporter, TNF-alpha induced; 1,200 compounds, 36% hits; inhibition, % at 5.7 µM;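 active means inhibition above the mean of solvent-only control wells plus 3 SD, cutoff set per campaign, cut at about 13% in these data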;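 further: 0% = TNF-alpha with DMSO and 100% = TNF-alpha with MG high control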
STAT1 inh 2 – STAT1 inhibition in STAT3 inhibitor counter-screen. shares compounds with STAT3 inh-1. NIH 3T3 STAT1-luciferase reporter, IFN-gamma induced, luminescence. inhibition, % at 5.7 µM. 1,200 compounds, 27% hits;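 active means inhibition above the mean plus 3 SD of solvent-only control wells, limit set per screening run, cut at about 16% in these data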;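 further: 0% = DMSO with IFN-gamma and 100% = nifuroxazide control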
Starred values were filed as active, the others as inactive; . = not tested or not shown. An excerpt weighted towards active compounds, which were near 2.4% of everything screened.

SMILES	STAT3 inh-1	HSP90 refold inh	PPC-1+TRAIL kill	STAT1 blocker	C8 TRAIL sens	HSF1 inhib	STAT3 inh-2	NFkB inh 2	STAT1 inh 2
OC[C@@H]1CN(Cc2ccncc2)C[C@H](n2cnc3c(NCc4ccncc4)ncnc32)O1	.	.	.	.	-7.0	.	.	.	.
Cc1ccc(C(=O)/C=C/Nc2ccc3c(c2)OCO3)cc1	56.3*	1.8	49.6	-28.1	61.4*	8.8	1.5	-26.7	-142.2
NC(=S)NN=Cc1cc(-c2cccc(N)c2)ccn1	.	.	.	.	11.5	.	.	.	.
COc1cc(C)c(Cl)cc1S(=O)(=O)NCc1ccncc1	70.5*	0.7	13.6	21.2	.	0.5	66.0*	19.4*	21.2*
CC1(C(=O)NCc2ccccc2)CN(S(C)(=O)=O)CC(=O)N1CCc1ccc(O)cc1 (stereo not given)	.	.	.	.	1.1	.	.	.	.
O=C(c1ccc2c3c(cccc13)CC2)C1CCCN(Cc2ccncc2)C1 (stereo not given)	34.5	-4.8	15.8	17.7	7.7	-1.8	.	.	.
Cc1nc(NC(C)c2ccccc2)c2oc3ccccc3c2n1 (stereo not given)	46.5*	-0.3	4.7	23.8	25.0	-7.8	28.8	-1.6	12.5
O=C(Nc1nc2c(s1)CCCC2)C1COc2ccccc2O1 (stereo not given)	72.8*	50.9*	18.6	20.0	34.3	-24.1	33.9	-7.6	-103.9
CCc1n[nH]c2c1/C(=N\O)CC(c1ccccc1)C2 (stereo not given)	43.6*	-2.0	10.1	-1.6	-6.1	5.5	30.5	10.4	9.9
Clc1ccc(OCCN2CCN(c3ncnc4sccc34)CC2)cc1	88.6*	-1.2	23.5	29.3	19.5	.	87.5*	33.8*	22.8*
COC(=O)[C@]12CCCCC=C1N(Cc1ccc(Cl)cc1Cl)C(=O)[C@H](CC(=O)N1CCN(C(=O)c3ccco3)CC1)C2	.	.	.	.	7.5	.	.	.	.
CCN(C(=O)c1c([N+](=O)[O-])cnn1C)c1ccccc1	.	.	.	.	-7.8	.	.	.	.
CC(C)COC(=O)c1ccc2c(c1O)C(=O)c1ccccc1C2=O	46.4*	14.3	35.6	-30.3	56.8*	-13.2	15.9	-27.1	-95.2
Cc1nc(SCC(=O)Nc2c(C)nn(C)c2C)c2cnn(-c3ccccc3)c2n1	43.9*	-2.4	-20.8	16.1	1.8	4.9	41.3	11.9	9.8
COC(=O)[C@@]12C[C@@H](CC(=O)N3CCN(C(=O)c4ccco4)CC3)C(=O)N(Cc3ccc4c(c3)OCO4)C1=CCC(C)(C)C2	.	.	.	.	1.6	.	.	.	.
Cc1ccc(NC(=O)Nc2ccnc(-c3cccnc3)n2)cc1	66.2*	-2.2	19.8	19.0	9.3	.	70.2*	1.5	22.7*
Cc1ccc(CC(=O)Nc2ccc(Cl)cn2)cc1	.	-1.6	.	.	2.6	8.4	.	.	.
COc1ccc(CCCNC(=O)C2Cc3c(-c4ccccc4)ccnc3O2)cc1 (stereo not given)	.	.	.	.	-8.5	.	.	.	.
CC(C(=O)NC1CCCC1)n1c(-c2ccncc2)nc2ccccc21 (stereo not given)	.	.	.	.	-5.3	.	.	.	.
Cc1cc(C(=O)COc2ccccc2C(N)=O)c(C)n1CC1CCCO1 (stereo not given)	72.9*	1.9	7.4	24.5	26.4	1.2	70.4*	21.8*	16.5*
Cc1ccccc1CN1CCNC1=O	5.5	9.0	-16.8	0.5	-7.9	-1.6	.	.	.
CCOC(=O)c1ccc(NC(=O)c2nc[nH]c2C(=O)NC)cc1	.	.	0.8	.	13.0	1.0	.	.	.
CC(C)C[C@@H]1Cc2[nH][nH]c(=O)c2[C@H](C)O1	.	.	.	.	-17.3	.	.	.	.
CCc1c(-c2ccc(Br)cc2)ncn1Cc1cccc(-c2ccccc2)c1	.	.	.	.	27.0	.	.	.	.
Clc1ccc(-c2cn3nc4c(nc3n2)CCCC4)cc1	51.3*	7.9	3.8	-14.1	28.6	6.9	42.2	-11.5	-77.9
SMILES	STAT3 inh-1	HSP90 refold inh	PPC-1+TRAIL kill	STAT1 blocker	C8 TRAIL sens	HSF1 inhib	STAT3 inh-2	NFkB inh 2	STAT1 inh 2
CCOC(=O)N1CCC(NC(=O)C2CCN(c3nc(-c4ccc(OC)cc4)no3)CC2)CC1	49.9*	-1.0	18.1	8.0	1.6	-16.9	38.0	11.7	11.9
COc1ccccc1N1CCN(c2ccc(-c3ccccc3)nn2)CC1	67.1*	14.9	36.8	-14.6	86.8*	-29.7	40.9	18.1*	-65.0
Cc1c(C(C)C)c(=O)n(-c2ccc(S(=O)(=O)NCc3ccccc3)cc2)n1C	81.1*	2.2	20.0	27.8	32.8	5.7	79.7*	29.6*	21.1*
Cc1cc(/C=C2\Sc3ccccc3N2C)cc(C)[n+]1CC1CCCO1 (stereo not given)	82.7*	2.1	32.6	21.8	12.9	.	84.3*	19.8*	11.2
CN(Cc1c(C(=O)N/N=C/c2ccccc2O)nnn1-c1nonc1N)C1CCCCC1	.	.	.	.	25.0	.	.	.	.
c1ccc(-c2ccc(OCCCn3cncn3)cc2)cc1	20.5	2.8	-7.3	-3.9	8.6	.	.	.	.
Cc1ccc(/C=C2/Sc3ccccc3N(CC(=O)NCC3CCCO3)C2=O)cc1 (stereo not given)	.	-2.7	.	.	-13.7	-1.6	.	.	.
CCC(=O)c1ccc(OCC(O)Cn2c(C)nc3ccccc32)cc1 (stereo not given)	63.6*	1.3	10.3	30.4	6.9	.	53.1*	14.5*	19.9*
Cc1ccc(OCCN2CCN(c3ncnc4sc(C)c(C)c34)CC2)cc1	79.3*	1.0	-0.5	23.5	15.5	-7.5	81.4*	26.2*	25.1*
O=C(NCC(F)(F)F)c1cc2c(c(-c3cccc(-c4ccccc4F)c3)n1)[C@@H](CCO)N(C(=O)CC1CC1)C2	.	.	.	.	14.6	.	.	.	.
Cc1ccc(CN=c2c([N+](=O)[O-])nn(-c3cccc(Cl)c3)n2O)cc1	6.2	0.1	20.3	-11.1	0.0	6.0	.	.	.
COc1ccc(NC(=S)Nc2ncccc2C)cc1OC	22.5	-1.5	5.2	-35.5	-11.9	14.9	.	.	.
COc1ccc(/C=C2\SC(=S)N(CCC(=O)Nc3ccc(C(=O)O)cc3)C2=O)cc1	.	-4.2	.	.	17.1	-7.8	.	.	.
COc1ccc(NS(=O)(=O)c2ccc(NC(=O)c3ccc(N(C)S(C)(=O)=O)cc3)cc2)c(OC)c1	73.1*	-1.2	20.9	16.2	13.3	-15.6	84.4*	26.0*	23.5*
COc1ccccc1-c1csc(C(C)(NC(C)=O)c2ccccc2)n1 (stereo not given)	.	.	.	.	20.0	.	.	.	.
O=C(c1cccn2c(=O)c3ccccc3nc12)N1CCN(c2ccccn2)CC1	51.4*	5.0	16.1	-5.1	-22.2	6.0	3.1	-6.0	0.0
C=CCn1c(C)cc(C(=O)COc2ccc(C)nc2[N+](=O)[O-])c1C	54.3*	-3.8	12.1	23.2	8.6	-53.7*	3.0	5.1	-16.7
Cc1nn2cc(-c3ccccc3)nc2s1	52.2*	7.0	21.4	-48.6	27.8	8.2	11.9	-32.1	-97.8
